PubChem BioAssay (NCI)
The panel holds about 83,000 compounds, 20% with a hit somewhere; the sample as a whole holds those more often.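 Each cell line was grown in a 96-well plate and treated with one concentration of compound for 48 hours. Values below 10 were considered active.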 A number with no mark means an inactive call. Activity calls are given as the source filed them.

Tests used:
Experiment in all cases: NCI-60 one-dose screen, 48 h (100 = growth as untreated, 0 = no growth, -100 = all killed)
[1] = tested on: SK-MEL-2 melanoma; conditions: 10 µM unless noted
[2] = tested on: EKVX NSCLC; conditions: 10 µM
[3] = tested on: SN12C renal; conditions: 10 µM unless noted
[4] = tested on: UO-31 renal; conditions: 10 µM unless noted
[5] = tested on: TK-10 renal; conditions: 10 µM unless noted
[6] = tested on: ACHN renal; conditions: 10 µM unless noted
[7] = tested on: A498 renal; conditions: 10 µM unless noted
[8] = tested on: CCRF-CEM leukemia; conditions: 10 µM
[9] = tested on: MOLT-4 leukemia; conditions: 10 µM unless noted
[10] = tested on: SR leukemia; conditions: 10 µM unless noted
[11] = tested on: RPMI-8226 leukemia; conditions: 10 µM unless noted
[12] = tested on: OVCAR-8 ovarian; conditions: 10 µM unless noted
[13] = tested on: OVCAR-5 ovarian; conditions: 10 µM unless noted
[14] = tested on: OVCAR-4 ovarian; conditions: 10 µM unless noted
[15] = tested on: SK-OV-3 ovarian; conditions: 10 µM unless noted
[16] = tested on: IGROV1 ovarian; conditions: 10 µM unless noted
[17] = tested on: OVCAR-3 ovarian; conditions: 10 µM unless noted
[18] = tested on: HS 578T breast; conditions: 10 µM unless noted
[19] = tested on: NCI/ADR-RES ovarian; conditions: 10 µM unless noted

Row | SMILES | growth [1] | growth [2] | growth [3] | growth [4] | growth [5] | growth [6] | growth [7] | growth [8] | growth [9] | growth [10] | growth [11] | growth [12] | growth [13] | growth [14] | growth [15] | growth [16] | growth [17] | growth [18] | growth [19]
1 | COc1ccc(-c2cn3ccnc3c(-c3ccc4ncn(C5CCCCC5)c4c3)n2)cc1 | 5.74% (active) | 43.4% | 36.4% | 38.5% | 81.5% | 39% | -12.3% (active) | 6.73% (active) | 17.2% | 8.27% (active) | 4.37% (active) | 28.8% | 41.2% | 53.4% | 25.7% | 46.6% | -26.5% (active) | 20% | 12.8%
2 | O=C(O)c1ccc(-c2nn(-c3ccc(C(=O)O)cc3)cc2CNc2ccc(Br)cc2)cc1 | 94.4% | 101% | 111% | 87.7% | 98.4% | 102% |  | 101% | 118% | 107% | 108% | 104% | 102% | 104% | 102% | 115% | 104% | 107% | 112%
3 | O=C(/C=C1\C(=O)N(Cc2ccc([N+](=O)[O-])cc2)c2ccccc21)c1ccc(OCCN2CCCCC2)cc1 | -29.1% (active) | 1.78% (active) | -67% (active) | -97.1% (active) | -81.4% (active) | -98.6% (active) | 56.6% |  | -26.5% (active) | -27.9% (active) | -36% (active) | 0.287% (active) | -40.6% (active) | -58.8% (active) | 85% | -49.3% (active) | -93.8% (active) | 6.94% (active) | 6.18% (active)
4 | COc1ccc(/C=N/c2cc(C(C)(C)C)nn2-c2ccccc2)cc1 | 124% | 104% | 102% | 94.5% | 117% | 95.7% | 103% |  | 96% | 78.4% |  | 97% | 113% | 109% | 101% | 125% | 125% | 107% | 118%
5 | COc1ccccc1Nc1nnc(COc2ccc(CNC(=O)CCCC/C=C/C(C)C)cc2OC)o1 | 102% | 85% | 105% | 75.2% | 103% | 95.7% | 103% | 92% | 76.7% |  | 70.7% | 101% | 89.7% | 101% | 107% | 97.8% | 89.6% | 98% | 89.8%
6 | O=C(O)c1ccc(Br)nc1 | 96.1% | 95.6% | 98.1% | 86.3% | 86.8% | 103% |  | 95.7% | 99.8% | 95.9% | 98.7% | 98.3% | 86.1% | 98.6% | 92.3% | 107% | 102% | 102% | 102%
7 | O=C1/C(=C\c2cn(-c3nc(N4CCOCC4)nc(N4CCOCC4)n3)c3ccccc23)c2ccccc2N1c1c(Cl)cccc1Cl | 74% | 61% | 64.8% | 24.6% | 60% | 72.7% | -43.7% (active) | 64.5% | 60.5% | 27.4% | 60.1% | 76.1% | 52.1% | 65.1% | 7.66% (active) | 36.2% | 69.6% | 27.9% | 72.4%
8 | O=C(/C=C1\C(=O)N(Cc2ccc([N+](=O)[O-])cc2)c2ccccc21)c1ccc(OCCN2CCCC2)cc1 | 93.7% | 71.5% | 37.3% | 40.8% | 82.8% | 45.7% | 83.1% | 15.2% | 9.27% (active) | -19% (active) | 28.4% | 66% | 77.3% | 64.9% | 102% | 74.9% | 62.7% | 50.1% | 75.6%
9 | CC1=NN(c2cccc(Cl)c2)C(=O)/C1=C\c1cn(-c2nc(N3CCOCC3)nc(N3CCOCC3)n2)c2ccccc12 | 110% | 105% | 104% | 83.3% | 93.4% | 103% | 116% | 100% | 106% |  | 98.3% | 107% | 103% | 105% | 109% | 106% | 106% | 104% | 103%
10 | CCNc1nnc(COc2ccc(CNC(=O)CCCC/C=C/C(C)C)cc2OC)o1 | 104% | 96.7% | 104% | 84.2% | 107% | 101% | 109% | 97.5% | 104% | 89% | 95.5% | 106% | 103% | 103% | 91.5% | 103% | 106% | 98.6% | 102%
11 | O=C1N/C(=N\c2nnc(-c3ccc(O)cc3)s2)S/C1=C\c1ccccc1O | 103% | 101% | 93.2% | 72.4% | 97.9% | 97.8% | 107% | 95.8% | 100% | 99.4% | 101% | 96.8% | 93.7% | 88.2% | 112% | 99.1% | 93.2% | 90.3% | 97.8%
12 | COc1ccc2c(c1)/C(=C1/S/C(=N/c3nnc(C)s3)NC1=O)C(=O)N2Cc1ccc(Br)cc1 | 25.6% | 31.8% | 43.4% | 42.6% | 35% | 36.2% | 4.62% (active) | 21.2% | 20.7% | 55% | 26.6% | 38% | 74.5% | 40.1% | 52.1% | 40.9% | 28.7% | 47.8% | 32.2%
13 | [2H]c1nc(=Nc2cc(NC(=O)C=C)c(N(C)CCN(C)C)cc2OC)[nH]c(-c2cn(C([2H])([2H])[2H])c3ccccc23)c1[2H] | 55.8% | 39.7% | 35.3% | 24.2% | 26.8% | 23.3% | 36.7% | 18.4% | 13.3% |  | 19% | 53.3% | 54.2% | 57.6% | 3.49% (active) | 19.1% | 50.6% | 63.7% | 39.1%
14 | O=C(/C=C1\C(=O)N(Cc2ccccc2)c2ccccc21)c1ccc(OCCN2CCCCC2)cc1 | 88.6% | 64.2% | 0.718% (active) | -25.9% (active) | 40.3% | -25.4% (active) | 68.4% | 1.17% (active) | 9.65% (active) |  | -33.9% (active) | 7.86% (active) | 39.8% | -22.3% (active) | 99.7% | 6.02% (active) | -37% (active) | 77.7% | 65.7%
15 | COc1ccc(C2=C/C(=C\c3ccc(Cl)cc3)C(=O)NN2C(=S)NN)cc1 | 97.3% | 94.2% | 104% | 79.6% | 129% | 96.5% | 99.3% | 91.6% | 97.8% | 93% | 86.5% | 94.2% | 112% | 90% | 89.5% | 107% | 111% | 96.6% | 94.5%
16 | COc1ccc(CN2C(=O)/C(=C\C(=O)c3ccc(OCCN4CCCC4)cc3)c3ccccc32)cc1 | 103% | 96.4% | 49.8% | 56.5% | 109% | 69.9% | 88.8% | 2.08% (active) | 5.57% (active) | -14.2% (active) | -4.7% (active) | 86.5% | 77.6% | 60.4% | 101% | 81.4% | 49.6% | 84.2% | 85.8%
